In all, about 400,000 compounds went through this assay and about 13,000 (3.2%) were called active. Inconclusive results (about 18%) are left out. This excerpt belongs to a sample that is enriched for actives. A number with no mark means an inactive call. The call rests on the fitted dose curve; in most records, active means well fitted cell-killing curve with a large enough effect; inconclusive means small, poorly fitted or top-dose-only effect, or effect the other way; inactive means flat fitted curve, though single readings scatter.
assay: qHTS assay for MDR1-selective chemotherapeutics: Primary screen using the drug-selected MDR subline cells KB-V1; details: KB-V1 MDR cells viability, CellTiter-Glo, 72 h; series mostly up to 46.1 µM; activity change, negative = cytotoxicity: at the top concentration; further: nearly all actives have a fitted effect of over 60% in size
Source text: A prime difficulty in effectively treating cancer is the development of cellular resistance to multiple structurally unrelated anticancer drugs, a phenomenon known as multidrug resistance (MDR). […] Numerous strategies to overcome P-gp-mediated MDR have been explored, including the design of drugs that evade recognition and efflux, and development of inhibitors to block efflux and restore drug accumulation. […] An alternative approach is to exploit resistance by identifying drugs that target MDR cells over the non-resistant parental cells from which they were selected. […] The development of MDR1-selective agents represents a new strategy for resolving multidrug resistance, as it remains a long-standing clinical challenge for cancer chemotherapy.
Our goal is to identify compounds that selectively kill P-gp-expressing MDR cells. We will identify MDR1-selective compounds by comparing toxicity of compounds in the screening library against parental, drug-naive (KB-3-1) adenocarcinoma cells as well as their drug-selected MDR sub-line (KB-V1). The differential toxicity of compounds against these two cell lines will be used to identify MDR1-selective compounds, whose cytotoxicity is potentiated, rather than diminished, by P-gp expression. This assay will be utilized to conduct a quantitative high-throughput screen (qHTS) in collaboration with the NIH Chemical Genomics Center to identify selective agents, and probe hits arising from the screen will be validated using secondary assays and characterized through a well-established follow-up research program. This screen was run against the entire NCGC library collection of about 400,000 compounds.
NIH Molecular Libraries Probe Production Network [MLPCN]
NIH Chemical Genomics Center [NCGC]
PI: Michael Gottesman, National Cancer Institute, NIH
Briefly, 5 microL of media containing either KB-V1 cells (columns 1-2, 4-48) are dispensed into Greiner white, treated solid-bottom 1536-well assay plates (media-only control is added to column 3). Compounds are then transferred via Kalypsys pin tool equipped with 1536-pin array (10 nL slotted pins, V&P Scientific, San Diego, CA). Following addition of compound, the plates are incubated at 37 degrees C for 72 hours. CellTiter-Glo (2.5 µL/well) is then added, and the plates are read in a ViewLux reader (Perkin-Elmer, clear luminescence filter, 1 second exposure, 1x binning) following a 10 minute incubation. All cells are dispensed in DMEM phenol-red free media containing 10% FBS.
Library plates were screened starting from the lowest and proceeding to the highest concentration. Vehicle-only plates, with DMSO being pin-transferred to columns 5-48, will be inserted uniformly at the beginning and the end of each library in order to monitor and record any shifts in the background, which can be affected by reagent dispensers or loss in enzyme activity over time. Screening data will be corrected, normalized, and concentration-effect relationships will be derived by using publicly-available NCGC, NCATS curve fitting algorithms (http://ncgc.nih.gov/pub/openhts).
On the % scale 0 is the no-effect control and ±100 the full control effect; potency means the concentration at half of the fitted maximal effect.

Row | Compound | Potency | activity change, negative = cytotoxicity [%]
1 | O=C(COC(=O)/C=C/c1ccc(Cl)cc1)NC1CCS(=O)(=O)C1 (stereo not given) | – | 16.4
2 | O=C(Cn1cnc2c(cnn2-c2ccccc2)c1=O)NCc1ccccc1 | 5.17 µM (active) | –
3 | N#CCc1c[nH]c2ccc([N+](=O)[O-])cc12 | – | 16.4
4 | CCOc1cc(-c2nc3cc(C)ccn3c2NCC2CCCO2)ccc1O (stereo not given) | 2.59 µM (active) | –
5 | Cc1cc(=O)[nH]c(SCC(=O)Nc2ccc(Br)cc2)n1 | – | 11.3
6 | COc1ccc(CN(C(=O)c2cccs2)c2nccs2)cc1OC | – | -25.9
7 | Cc1ccc(OCC(=O)NC(C)c2ccccc2)c([N+](=O)[O-])n1 (stereo not given) | – | -8.09
8 | COc1ccc(NC(=O)C2Cc3c(-c4ccc5c(c4)OCO5)ccnc3O2)cn1 (stereo not given) | 20.6 µM (active) | –
9 | CN(c1ccccc1)S(=O)(=O)c1ccc(C(=O)NCc2cccnc2)cc1 | – | -8.64
10 | COc1ccc(-c2c(C)cc3oc(=O)cc(-c4ccccc4)c3c2C)cc1OC | – | 0.0002
11 | Fc1ccc2c(c1)C(c1cccnc1)=NNC(c1cccs1)=N2 | 11.6 µM (active) | –
12 | Cc1cccc(C(=O)C(O)(c2ccccc2)C2CCCCC2=O)c1 (stereo not given) | – | -1.77
13 | COC(=O)C[C@H]1C[C@@H]2c3cc(NC(=O)Nc4ccccc4)ccc3O[C@@H]2[C@@H](CO)O1 | – | 12.4
14 | CCOC(=O)c1c(C)[nH]c(C)c1S(=O)(=O)N1CCCC(C(=O)NCc2ccccc2Cl)C1 (stereo not given) | – | 27.7
15 | N#Cc1ccc[n+](CC(=O)c2ccc(O)c(O)c2)c1 | – | 10.8
16 | CCOc1ccccc1NC(=O)Cc1cccs1 | – | -27.2
17 | CC(=O)Nc1cccc(-c2ccnc3c2CC(C)(C(=O)NCc2ccco2)O3)c1 (stereo not given) | – | -1.06
18 | NC1=NC(=O)C(Cc2cccc(Cl)c2Cl)S1 (stereo not given) | 18.4 µM (active) | –
19 | Cc1ccc(-c2nc3c(C)cc(Br)cn3c2Cc2ccccc2)cc1 | – | -18.7
20 | CC1(C(=O)NS(=O)(=O)Cc2cccc(Cl)c2)CCN1C(=O)Cc1ccccc1 (stereo not given) | – | 1.26
21 | CCOc1ccc(NC(=O)C(CC(C)C)N2Cc3ccccc3C2=O)cc1 (stereo not given) | – | -6.07
22 | CN(Cc1ccccc1)C(=O)CSc1nc2ccccc2[nH]1 | – | -16
23 | CCCOc1ccccc1C1CC(=O)Nc2cc3c(cc21)OCO3 (stereo not given) | 4.61 µM (active) | –
24 | Cc1cc(O)ccc1-c1cc(C(=O)NCc2cc(C(F)(F)F)cc(C(F)(F)F)c2)[nH]n1 | – | 7.22
25 | COC(=O)c1ccc(C(=O)OC)c(NC(=S)N2CCCCC2)c1 | – | -24.1

Row | Compound | Potency | activity change, negative = cytotoxicity [%]
26 | C[C@@H]1CN([C@H](C)CO)C(=O)c2cc(-c3ccc(F)cc3)cnc2O[C@H]1CN(C)C(=O)c1ccc(F)cc1 | – | 8.9
27 | O=C(NCc1ccc2c(c1)OCO2)c1c(O)nc2sccn2c1=O | 8.2 µM (active) | –
28 | CCCCC(O)C1=C[N+](=O)CC=C1 (stereo not given) | – | -8.56
29 | COc1ccc(C(=O)Nc2nc(-c3ccc(OC)cc3)c(-c3ccc([N+](=O)[O-])cc3)s2)cc1 | – | -2.17
30 | CCc1cccc(CC)c1N1C(=O)CC(Sc2ccccc2N)C1=O (stereo not given) | 6.51 µM (active) | –
31 | CCCS(=O)(=O)NC(=O)C1(C)CCCN(C(=O)c2ccnc(Cl)c2)C1 (stereo not given) | – | 1.85
32 | c1ccc(-c2nc(NCc3ccco3)c3ccccc3n2)cc1 | 23.1 µM (active) | –
33 | O=C(COc1ccc(S(=O)(=O)N2CCCC2)cc1[N+](=O)[O-])N1CCCCC1 | – | -20.5
34 | Nc1nc2c(ncn2[C@@H]2O[C@H](CNCc3ccc(OCCCN4CCOCC4)cc3)[C@@H](O)[C@H]2O)c(=O)[nH]1 | – | 6.4
35 | Cc1ccc2nc(-c3ccccc3)c(CC3CCCCC3)n2c1 | – | 8.28
36 | O=C(CNCc1cccs1)Nc1cc(S(=O)(=O)N2CCCC2)ccc1Cl | – | -9.92
37 | O=C(c1ccc(S(=O)(=O)NCc2ccco2)cc1)N1CCN(c2ccccc2)CC1 | – | -12.4
38 | O=[N+]([O-])c1ccccc1OCCCCN1CCCCC1 | – | -24.1
39 | CC(=O)Nc1ccc2nc(NC(=O)CS(=O)(=O)c3ccc(F)cc3)sc2c1 | – | -2.91
40 | CCn1cc(C(=O)NCc2ccccc2)c(=O)c2cc(S(=O)(=O)N3CCCCC3)ccc21 | – | -5.6
41 | CC(=O)Nc1ccc(Nc2cc(C)nc(Nc3ccc(NC(C)=O)cc3)n2)cc1 | – | 0.471
42 | COc1ccccc1NC(=O)C1=C(C)Nc2ncnn2C1c1sccc1C (stereo not given) | – | 0
43 | CCN1CCN(C(=O)c2ccc(CN(c3ccc(C)c(C)c3)S(C)(=O)=O)cc2)CC1 | – | -5.68
44 | COC(=O)c1sccc1NC(=O)c1ccc(Cl)cc1 | – | -6.52
45 | Cc1ccccc1-c1nc(NC(C)C)nc2cc(-c3ccccc3)sc12 | – | 3.17
46 | CCc1nc2c(OCc3ccc(C(=O)OC)cc3)cccn2c1N(C)C(=O)C(C)C | – | 0.64
47 | CCOc1ccccc1Nc1nnc(SCC(=O)NCC2CCCO2)s1 (stereo not given) | – | -9.76
48 | COC(=O)c1c(NC(=O)COC(=O)[C@@H](NS(=O)(=O)c2ccccc2)C(C)C)sc2c1CCC2 | 14.6 µM (active) | –
49 | CCOc1ccc(CCN2C(=O)C(=O)N([C@@H](CC(C)C)CN3CCC[C@H]3CN3C(=O)C(=O)NC[C@@H]3Cc3ccccc3)C[C@@H]2CC(C)C)cc1 | – | -16.9
50 | Cc1ccc(NC(=O)CN(C)Cc2ccc(F)cc2)c([N+](=O)[O-])c1 | 9.2 µM (active) | –

Source: PubChem BioAssay AID1347076 (National Center for Advancing Translational Sciences (NCATS), 2019)
